# Test results from PubChem BioAssay (NCI).
# About 83,000 compounds went through this panel and 20% of them were active in at least one assay; those are over-represented in the sample as a whole.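 Cell lines were cultured in 96-well plates, exposed to a single compound concentration, and assessed for percent growth 48 hours later.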 Unmarked numbers belong to inactive results. Active and inactive are the calls of the source.
# Test system: OVCAR-3 ovarian
# Assay: NCI-60 one-dose screen, 48 h (100 = growth as untreated, 0 = no growth, -100 = all killed)
# Conditions: 10 µM unless noted
# Experimental: Growth inhibition of the OVCAR-3 human tumor cell line is measured as a screen for anti-cancer activity. Cells are grown in 96 well plates and exposed to the test compound for 48 hours. Compounds are tested at a single concentration, which is 10^-5 M for most compounds. The reported endpoint is percent growth (GI% or GIPRCNT), where numbers from 0 - 100% represent growth inhibition, and numbers from -100% - 0 represent cell death. For example, a value of 40 represents 60% growth inhibition. A value of 0 means no net growth occurred over the course of the experiment. A value of -40 indicates 40% of cells at the beginning of the experiment died by the end of the experiment. A value of -100 means all cells are dead at the end of the experiment.
# NCI-60 Human Tumor Cell Lines Screen was performed using the standard one-dose NCI protocol, which is described in more detail at https://dtp.cancer.gov/discovery_development/nci-60/default.htm.
# Compounds with GIPRCNT values below 10 were considered active. Activity score was based on GIPRCNT using the following formula: […]
# Score is 0 for GIPRCNT values of 100 or above, 50 for GIPRCNT values of 0, and 100 for GIPRCNT values of -100.
row,Compound,growth
1,Cc1ccc(C(=O)C2CN(C)CCC2(O)c2ccc(C)cc2)cc1 (stereo not given),119%
2,c1ccc(CCN2CCCCC2Cc2ccccc2)cc1 (stereo not given),103%
3,O=C(O)C1[O][Sb][O]C1C(=O)O (stereo not given),95.4%
4,CC1(C)N=C(N)N=C(N)N1c1ccc(CCCCc2ccc(S(=O)(=O)F)cc2)c(Cl)c1,35.3%
5,CO[C@@H]1[C@H](OC(=O)NC(=O)CCl)CC[C@]2(CO2)[C@H]1[C@@]1(C)O[C@@H]1CC=C(C)C,71.8%
6,Cc1ccc2oc(=O)c3c(c2c1)OC(N)=C(C#N)C3c1ccco1 (stereo not given),104%
7,O=C1NC(=S)NC(=O)C1=Cc1ccccc1,121%
8,O=CN1N=C(c2ccccc2)CC1c1sc(N(CCCl)CCCl)nc1Cl (stereo not given),96.1%
9,COc1cc2c(cc1OC)CN(C)C(C)C2 (stereo not given),113%
10,O=C(O)CC(Br)C(=O)CBr (stereo not given),114%
11,ClCCN(CCCl)c1nc(Cl)c(C2CC(c3ccccc3)=NN2c2ccccc2)s1 (stereo not given),99.9%
12,CC(/C=N/N=C(N)N)=N\N=C(N)N,57.7%
13,CC12CCC3C(CC=C4CC(O)CCC43C)C1C/C(=C\N1CCOCC1)C2=O (stereo not given),116%
14,COP(=S)(OC)Oc1ccc(SC)c(C)c1,104%
15,CNC(=O)Oc1cccc(OC)c1,121%
16,NS(=O)(=O)c1nc[nH]c1[N+](=O)[O-],115%
17,COc1cc(/C=C\c2cc(OC)c(OC)c(OC)c2)cc(N/C=C\C(=O)c2ccc(OC(F)(F)F)cc2)c1OC,-8.54% (active)
18,CC(=O)[O][Hg][c]1nc2c(c(=O)n(C)c(=O)n2C)n1C,110%
19,C=C=[CH][Sn]([c]1ccccc1)([c]1ccccc1)[c]1ccccc1,-94% (active)
20,Nc1c(Br)cc([N+](=O)[O-])cc1[N+](=O)[O-],108%

row,Compound,growth
1,COc1ccc(NP2(=O)OCC(C)(N)CO2)cc1 (stereo not given),107%
2,CC1(C)N=C(N)N=C(N)N1c1cccc(C(=O)Nc2cccc(S(=O)(=O)F)c2)c1,112%
3,CC1COC(=O)C1 (stereo not given),107%
4,COc1ccc(C2SCC(=O)Nc3c2c(C)nn3-c2nc3ccc(C)cc3s2)cc1O (stereo not given),5.66% (active)
5,CNC(C)Cc1ccccc1 (stereo not given) (tested in a mixture with another compound),104%
6,Cc1cccc(N=C2c3cc([N+](=O)[O-])ccc3-c3c2cc([N+](=O)[O-])cc3[N+](=O)[O-])c1,50.4%
7,CC[CH2][Pb]([CH2]CC)([CH2]CC)[O]C(=O)C(F)(F)F,-95.4% (active)
8,CC(C)(NC(=O)c1nn(CCCCCF)c2ccccc12)c1ccccc1,105%
9,CCC[CH2][Sn]([CH2]CCC)([CH2]CCC)[O]C(=O)CC,-99.1% (active)
10,CC1(C)N=C(N)N=C(N)N1c1ccc(CCC(=O)Nc2cccc(S(=O)(=O)F)c2)cc1,114%
11,CC(=O)O[C@@H]1C2=C(C)C3(CC3)[C@@](C)(O)C(=O)C2=C[C@@]1(C)CO,-9.99% (active)
12,ClCCN(CCCl)c1nc(Cl)c(C2CC(c3ccc(Cl)cc3)=NN2c2cc(Cl)cc(Cl)c2)s1 (stereo not given),108%
13,COc1cc(C2CC(=O)Nc3nc(N)[se]c32)c(OC)c2c1OCO2 (stereo not given),114%
14,CNC(=O)Oc1ccccc1,108%
15,CC1(CF)NC(=O)NC1=O (stereo not given),115%
16,c1ccc(-c2ccc3ccccc3[o+]2)cc1,100%
17,CC(C)(C)[Si](C)(C)OC1[C@@H](O[Si](C)(C)C(C)(C)C)[C@@H](CNC(=O)NC(=O)CF)O[C@H]1n1cnc2c(NC(=O)Nc3ccccc3)ncnc21 (stereo not given in full),19.8%
18,COc1cc(C2(C#N)CCN(C)CC2)cc(OC)c1OC,108%
19,C[As](=O)(O)c1ccc(C(=O)O)cc1,121%
20,O=C1NC(=O)C(CN2C(=O)C3(c4ccccc42)[C@H](Cl)C(=O)N3c2ccccc2)C(=O)N1 (stereo not given in full),54.7%
